PubChem BioAssay (Tox21)
Results filed as inconclusive are left out. More than one record can exist for a structure, and the calls need not agree. Activity calls are given as the source filed them. Unless noted, the call rests on the fitted dose curve; in most records, active means well fitted curve in the direction sought with a large enough effect in the repeat runs; inconclusive means weak or mixed curves; inactive means no such curve, though single readings can be large; an effect the other way counts as inactive or inconclusive.

Experiments:
[1] = qHTS assay for small molecules that induce genotoxicity in human embryonic kidney cells expressing luciferase-tagged ATAD5 (AID 651632); further: nearly all actives have a fitted effect of over 15% in size
In short: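 Concentration-response screen for ATAD5 upregulation in HEK293T luciferase reporter cells; 16 hr treatment at 37C, then luminescence after 30 min with Amplite at room temperature.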

[2] = qHTS assay for small molecule agonists of the p53 signaling pathway - cell viability (AID 651633; calls by dose curve; further: nearly all actives have a fitted effect of over 30% in size; further: potency means the concentration at half of the fitted maximal effect)
In short: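 p53RE-bla cells, seeded at 4,000 per well and rested 5 h at 37 C/5% CO2, received compounds in DMSO for 16 h at 37 C. CellTiter-Glo was then added, and luminescence was read after 30 min at room temperature to gauge cytotoxicity.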

[3] = qHTS assay for small molecule disruptors of the mitochondrial membrane potential (AID 720635); further: potency means the concentration at half of the fitted maximal effect
In short: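 HepG2 cells (2,000/well) attached overnight at 37C, then took compound for 1 hr at 37C, 5% CO2. Mito-MPS dye was added for 30 min; fluorescence was read at 490/535 nm (monomers) and 540/590 nm (aggregates).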

[4] = qHTS assay to test for compound auto fluorescence at 590 nm (red) in HepG2 cells (AID 720674)
In short: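 Compound auto-fluorescence is scored relative to Rose Bengal sodium, measured at 540/590 nm in live HepG2 cultures after 1 hr compound contact (37 C, 5% CO2).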

[5] = qHTS assay to test for compound auto fluorescence at 535 nm (green) in HepG2 cells (AID 720675)
[6] = qHTS assay to test for compound auto fluorescence at 460 nm (blue) in HEK293 cells (AID 720678)
In short: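 Blue read-out at excitation 405 nm and emission 460 nm follows overnight compound exposure of HEK293 cells at 37C in 5% CO2. Activity is given as auto fluorescence equivalency to triamterene.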

[7] = qHTS assay to test for compound auto fluorescence at 590 nm (red) in HEK293 cells (AID 720679)
In short: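 Red channel, Ex/Em 540/590nm; signal expressed as equivalency to Rose Bengal sodium. HEK293, 2,000 cells/well, 10% dialyzed FBS; 23 nL compound pinned after 4-5 hr attachment; overnight 37C/5% CO2 before reading.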

[8] = qHTS assay for small molecules that induce genotoxicity in human embryonic kidney cells expressing luciferase-tagged ATAD5 - cell viability (AID 651634; calls by dose curve; further: nearly all actives have a fitted effect of over 25% in size; further: potency means the concentration at half of the fitted maximal effect)
In short: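 15.5 hr compound or vehicle exposure of HEK293T cells expressing luciferase-tagged ATAD5 at 37C; live-cell protease activity is read by fluorescence after 30 min of CellTiter-Fluor.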

[9] = qHTS assay for small molecule disruptors of the mitochondrial membrane potential - cell viability (AID 720634; calls by dose curve; further: nearly all actives have a fitted effect of over 20% in size; further: potency means the concentration at half of the fitted maximal effect)
In short: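 In this qHTS format, HepG2 cells plated overnight were pinned with compound, incubated 1 hr, and assayed for ATP luminescence with CellTiter-Glo after m-MPI dye addition.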
On the % scale 0 is the no-effect control and ±100 the full control effect.

Cc1cc2nc3ccc(=[N+](C)C)cc-3sc2cc1N
active: Potency [2] 7.5 µM | Potency [3] 3.76 µM
inactive: Potency [1] | outcome [4] | outcome [5] | Potency [6] | outcome [7]

ON(Cc1ccccc1)Cc1ccccc1
inactive: Potency [1] | Potency [8] | Potency [9] | Potency [3] | outcome [4] | outcome [5] | Potency [6] | outcome [7]

CC1=C(C=O)C(C)(C)CCC1
inactive: Potency [1] | Potency [8] | Potency [9] | outcome [4] | outcome [5] | Potency [6] | outcome [7]

C=CC(=C)CCCC(C)(C)OC(C)=O
inactive: Potency [1] | Potency [8] | Potency [9] | Potency [3] | outcome [4] | outcome [5] | Potency [6] | outcome [7]

COC(=O)[C@@H]1CC2=CC(=O)CC[C@]2(C)[C@@]23O[C@@H]2C[C@@]2(C)[C@@H](CC[C@@]24CCC(=O)O4)[C@H]13
inactive: Potency [1] | Potency [8] | Potency [9] | outcome [4] | outcome [5] | Potency [6] | outcome [7]

CCOC(=O)OCC
inactive: Potency [1] | Potency [2] | Potency [8] | outcome [4] | outcome [5] | Potency [6]

C=CC(C)(C)CC(=O)OC
inactive: Potency [1] | Potency [2] | Potency [8] | Potency [9] | outcome [4] | outcome [5] | Potency [6] | outcome [7]

CC1=CC(O)CC(C)(C)C1 (stereo not drawn)
inactive: Potency [1] | Potency [8] | Potency [9] | outcome [4] | outcome [5] | Potency [6] | outcome [7]

CN(C)CCOC1=Cc2ccccc2Sc2ccc(Cl)cc21
inactive: Potency [1] | Potency [8] | Potency [9] | outcome [4] | outcome [5] | Potency [6] | outcome [7]

CCCCCCCCCCOS(=O)(=O)O
inactive: Potency [1] | Potency [2] | Potency [8] | Potency [9] | outcome [4] | outcome [5] | Potency [6] | outcome [7]

C[C@@H]1C[C@H]2[C@@H]3CCC4=CC(=O)C=C[C@]4(C)[C@@]3(F)[C@@H](O)C[C@]2(C)[C@@]1(O)C(=O)CO
inactive: Potency [1] | Potency [2] | Potency [8] | Potency [9] | outcome [4] | outcome [5] | Potency [6] | outcome [7]

CCCC(=O)O[C@]1(C(=O)COC(=O)CC)CC[C@H]2[C@@H]3CCC4=CC(=O)CC[C@]4(C)[C@H]3[C@@H](O)C[C@@]21C
inactive: Potency [1] | Potency [8] | Potency [9] | Potency [3] | outcome [4] | Potency [6]

CCCOc1ccc(S(=O)(=O)N2CCN(CC)CC2)cc1-c1nc2c(CC)n(Cc3ccccn3)nc2c(=O)[nH]1
inactive: Potency [1] | Potency [2] | Potency [8] | Potency [9] | outcome [4] | outcome [5] | Potency [6] | outcome [7]

CO[Si](C)(OC)OC
inactive: Potency [1] | Potency [2] | Potency [8] | Potency [9] | outcome [4] | outcome [5] | Potency [6] | outcome [7]

O=C(c1ccc(O)cc1)c1ccc(Cl)cc1
active: Potency [3] 15.7 µM
inactive: Potency [1] | Potency [2] | Potency [8] | outcome [4] | Potency [6] | outcome [7]

Cc1cc(C(=C2C=CC(=Nc3ccc(S(=O)(=O)O)cc3S(=O)(=O)O)C=C2)c2ccc(Nc3ccc(S(=O)(=O)O)cc3)cc2)ccc1N
inactive: Potency [1] | Potency [2] | Potency [8] | Potency [9] | outcome [4] | outcome [5] | Potency [6] | outcome [7]

CCNC(=O)N1CCN(CCCC(c2ccc(F)cc2)c2ccc(F)cc2)CC1
inactive: Potency [1] | Potency [2] | Potency [9] | outcome [4] | outcome [5] | Potency [6] | outcome [7]

Cc1ccc(Nc2nccc(N(C)c3ccc4c(C)n(C)nc4c3)n2)cc1S(N)(=O)=O
active: Potency [8] 26.6 µM | Potency [3] 0.75 µM
inactive: Potency [1] | Potency [9] | outcome [4] | outcome [5] | Potency [6] | outcome [7]

OC(CCCN1CCCCC1)(c1ccccc1)c1ccccc1
inactive: Potency [1] | Potency [8] | Potency [9] | outcome [4] | outcome [5] | Potency [6]

OC/C(Br)=C(\Br)CO
inactive: Potency [1] | Potency [2] | Potency [8] | Potency [9] | outcome [4] | outcome [5] | Potency [6] | outcome [7]

O=c1[nH]c2ccc(S(=O)CCN3CCC(Cc4ccc(F)cc4)CC3)cc2o1 (stereo not drawn)
inactive: Potency [1] | Potency [2] | Potency [8] | Potency [9] | outcome [4] | outcome [5] | Potency [6] | outcome [7]

Cc1occc1C(=O)Nc1ccc(C(=O)N2CCC(F)(F)/C(=C\C(=O)N3CCC(N4CCCCC4)CC3)c3ccccc32)cc1
inactive: Potency [1] | Potency [8] | Potency [9] | outcome [4] | outcome [5] | Potency [6] | outcome [7]

CCCCC(CC)C(=O)OCCOCCOCCOCCOC(=O)C(CC)CCCC (stereo not drawn)
inactive: Potency [1] | Potency [2] | Potency [8] | Potency [9] | outcome [4] | outcome [5] | Potency [6] | outcome [7]

COCCOC(=O)C1=C(C)NC(C)=C(C(=O)OC/C=C/c2ccccc2)C1c1cccc([N+](=O)[O-])c1 (stereo not drawn)
active: Potency [9] 9.44 µM | Potency [3] 10.6 µM
inactive: Potency [1] | Potency [8] | outcome [4] | outcome [5] | Potency [6] | outcome [7]

Cc1cc(S(=O)(=O)O)ccc1N=Nc1c(O)ccc2ccccc12
active: Potency [8] 48.6 µM
inactive: Potency [1] | Potency [2] | Potency [9] | outcome [4] | Potency [6] | outcome [7]

CC(CCc1ccc2c(c1)OCO2)NN (stereo not drawn)
inactive: Potency [1] | Potency [8] | Potency [9] | Potency [3] | outcome [4] | outcome [5] | Potency [6] | outcome [7]

NC(=O)N(O)[C@@H]1C=C[C@H](Oc2cccc(Oc3ccc(F)cc3)c2)C1
inactive: Potency [1] | Potency [2] | Potency [8] | outcome [4] | outcome [5] | Potency [6] | outcome [7]

C1COCO1
inactive: Potency [1] | Potency [2] | Potency [8] | Potency [9] | outcome [4] | outcome [5] | Potency [6] | outcome [7]

CCc1nn(CCCN2CCN(c3cccc(Cl)c3)CC2)c(=O)n1CCOc1ccccc1
26.6 µM (active) and inactive: Potency [2]
inactive: Potency [1] | Potency [9] | outcome [4] | outcome [5] | Potency [6] | outcome [7]

Oc1ccc(Nc2ccccc2)cc1
inactive: Potency [1] | Potency [2] | Potency [9] | outcome [4] | outcome [5] | Potency [6] | outcome [7]
active: Potency [3] 54.5 µM

O=C(N/N=C/c1ccc([N+](=O)[O-])o1)c1ccc(O)cc1
inactive: Potency [1] | Potency [2] | fluorescence, relative to Rose Bengal [4] -0.334% [at 18.6 µM] | fluorescence, % of fluorescein control [5] -0.0853% [at 18.6 µM] | fluorescence, % of triamterene [6] 0.159% [at 18.6 µM]
active: Potency [3] 1.27 µM

Oc1cc(O)c(Cl)cc1Cl
active: Potency [3] 7.03 µM
inactive: Potency [1] | Potency [2] | Potency [8] | outcome [4] | Potency [6]

Cc1ccc(/C=N/n2c(-c3ccccc3)csc2=S)cc1
active: Potency [3] 18.8 µM
inactive: Potency [1] | Potency [2] | Potency [8] | outcome [4] | outcome [5] | Potency [6] | outcome [7]

Cc1oc(C)c(C(=O)Nc2ccccc2)c1C
inactive: Potency [1] | Potency [8] | Potency [9] | outcome [4] | outcome [5] | Potency [6] | outcome [7]
active: Potency [3] 27.3 µM

O=Cc1c(Cl)cccc1Cl
inactive: Potency [1] | Potency [8] | Potency [9] | outcome [4] | outcome [5] | Potency [6] | outcome [7]
